Laboratory results from PubChem BioAssay (NCI).
Several values for one entry are separate records, joined by “and”; a condition that tells them apart may be missing. Equal values may be shown once. About 83,000 compounds went through this panel and 20% of them were active in at least one assay; those are over-represented in the sample as a whole.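 Values shown are percent growth following 48 h exposure of cells in 96-well plates to a single concentration of compound; below 10 was considered active.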 Activity calls are given as the source filed them.

How the values were obtained:
Test in all cases: NCI-60 one-dose screen, 48 h (100 = growth as untreated, 0 = no growth, -100 = all killed)
Conditions in all cases: 10 µM unless noted
SK-MEL-2 melanoma = system: SK-MEL-2 melanoma
EKVX NSCLC = system: EKVX NSCLC
SN12C renal = system: SN12C renal
UO-31 renal = system: UO-31 renal
TK-10 renal = system: TK-10 renal
CAKI-1 renal = system: CAKI-1 renal
A498 renal = system: A498 renal
CCRF-CEM leukemia = system: CCRF-CEM leukemia
MOLT-4 leukemia = system: MOLT-4 leukemia
ACHN renal = system: ACHN renal

Row | Structure (SMILES) | growth (SK-MEL-2 melanoma) | growth (EKVX NSCLC) | growth (SN12C renal) | growth (UO-31 renal) | growth (TK-10 renal) | growth (CAKI-1 renal) | growth (A498 renal) | growth (CCRF-CEM leukemia) | growth (MOLT-4 leukemia) | growth (ACHN renal)
1 | COc1ccc(/C(=N\N=C(N)N)c2ccc(Cl)cc2)cc1OC | 99.9% (inactive) | 72.6% (inactive) | 70.8% (inactive) | 83.7% (inactive) | 77% (inactive) | 50.1% (inactive) | 76.5% (inactive) | 67.3% (inactive) | 52.5% (inactive) | 
2 | COc1ccc2c(c1)c(-c1nc(N)nnc1-c1c[nH]c3ccccc13)cn2C | 52.6% (inactive) | 43.9% (inactive) | 53.6% (inactive) | 50.9% (inactive) | 92.8% (inactive) | 31.1% (inactive) | 4.9% (active) | 28.7% (inactive) | 25.5% (inactive) | 
3 | O=C1Nc2ccccc2/C1=N\c1nnc(-c2ccccc2)o1 | 96.4% (inactive) | 67.9% (inactive) | 104% (inactive) | 75.5% (inactive) | 224% (inactive) | 88.2% (inactive) | 90.7% (inactive) | 96.2% (inactive) | 96.7% (inactive) | 
4 | CN(C)c1ccc(/C=N/Nc2nc(N/N=C/c3ccc(N(C)C)cc3)nc(N3CCCCC3)n2)cc1 | 111% (inactive) | 97% (inactive) | 50.4% (inactive) | 80.3% (inactive) | 118% (inactive) | 89.9% (inactive) | 115% (inactive) | 25.8% (inactive) | 12.1% (inactive) | 
5 | O=S(=O)(Oc1ccc(-c2cn3ccoc3n2)cc1)c1cccc(C(F)(F)F)c1 | 104% (inactive) | 102% (inactive) | 96.2% (inactive) | 93.1% (inactive) | 85.4% (inactive) |  |  | 106% (inactive) | 103% (inactive) | 102% (inactive)
6 | C#CCN(C)CCCOc1ccc(NCc2ccc(/C=C/C(=O)NO)cc2)cc1Cl | -6.42% (active) | 16.3% (inactive) | 12.1% (inactive) | -57.4% (active) | -12% (active) |  | -72.2% (active) | 10.7% (inactive) | 15.7% (inactive) | 
7 | COC(=O)c1ccc(NC2=C(Cl)C(=O)c3nc(C)ccc3C2=O)cc1 | 88.3% (inactive) | 76.6% (inactive) | 77% (inactive) | 61.7% (inactive) | 152% (inactive) |  |  | 16.1% (inactive) | 19.8% (inactive) | 35.1% (inactive)
8 | CCCCCCCCCC(=O)NC(C)(C)C(=O)N1CCC[C@H]1C(=O)N[C@@H](CC(C)C)C(=O)N[C@@](C)(CC)C(=O)N[C@@H](CCC(N)=O)C(=O)N[C@H](CCC(N)=O)C(=O)NC(C)(C)C(=O)NC(C)(C)C(=O)N[C@@H](CCC(N)=O)C(=O)N[C@H](CC(C)C)C(=O)N[C@H](CO)CC(C)C | -86.8% (active) and -74.3% (active) | -87.8% (active) and -64.6% (active) | -86.4% (active) and -84.1% (active) | -94% (active) and 26.4% (inactive) | -70.9% (active) and 14.9% (inactive) | -67.5% (active) and 5.79% (active) | -91.3% (active) and -31.5% (active) | -72% (active) and -39.7% (active) | -81.5% (active) and -26.1% (active) | 
9 | O=C(CSc1nc2ccccc2c(=O)n1-c1ccccc1)N/N=C/c1ccc(Oc2ccc(Cl)cc2)cc1 | 86.9% (inactive) | 59% (inactive) | 26.9% (inactive) | 81.2% (inactive) | 104% (inactive) | 59.2% (inactive) | 65.7% (inactive) | 50.4% (inactive) | 58.7% (inactive) | 
10 | C#C[C@]1(O)CC[C@H]2[C@@H]3CC=C4c5sc(NCc6ccccc6)nc5CC[C@]4(C)[C@H]3CC[C@@]21C | -17.9% (active) | 55.4% (inactive) | 83.6% (inactive) | 13.2% (inactive) | 76.8% (inactive) | 50.6% (inactive) | 8.6% (active) | 6.53% (active) | -11.7% (active) | 
11 | CN1CCN(c2ccc(Nc3nc(NCCCNS(=O)(=O)c4ccccc4)c4sccc4n3)cc2)CC1 | 106% (inactive) | 97.6% (inactive) | 72.7% (inactive) | 69.2% (inactive) | 145% (inactive) | 30.8% (inactive) | 131% (inactive) | 37.9% (inactive) | 26% (inactive) | 
12 | O=S(=O)(Oc1ccc(-c2cn3ccsc3n2)cc1)c1cccc(C(F)(F)F)c1 | 101% (inactive) |  | 104% (inactive) | 93.1% (inactive) | 98.7% (inactive) | 89.9% (inactive) | 86.8% (inactive) | 100% (inactive) | 97.6% (inactive) | 98.4% (inactive)
13 | C=C1CCc2nc(SCC(=O)O)ccc2N1 | 104% (inactive) |  | 97.1% (inactive) | 91.1% (inactive) | 100% (inactive) | 97.3% (inactive) | 85.7% (inactive) | 96.9% (inactive) | 97.5% (inactive) | 102% (inactive)
14 | CN1CCN(c2ccc(Nc3nc(NCCNC(=O)c4ccc(F)cc4)c4sccc4n3)cc2)CC1 | 104% (inactive) |  | 84.2% (inactive) | 65.5% (inactive) | 128% (inactive) | 57.9% (inactive) | 125% (inactive) | 38.2% (inactive) | 23.4% (inactive) | 67.8% (inactive)
15 | CCN(CC)S(=O)(=O)c1ccc(-c2nc(C(Cl)Cl)nc3cc(-c4ccc(F)cc4)nn23)cc1 | 82.3% (inactive) |  | 67.6% (inactive) | 27.6% (inactive) | 49.9% (inactive) | 12% (inactive) | 56.2% (inactive) | 73.9% (inactive) | 56.6% (inactive) | 0.483% (active)
16 | Cn1cc(-c2nn3cc(-c4ccncc4)nc3s2)c2cc(F)ccc21 | 99.8% (inactive) |  | 88.6% (inactive) | 55.1% (inactive) | 155% (inactive) |  | 96.3% (inactive) | 16% (inactive) |  | 84% (inactive)
17 | C#C[C@]1(O)CC[C@H]2[C@@H]3CC=C4c5sc(Nc6ncccc6C)nc5CC[C@]4(C)[C@H]3CC[C@@]21C | -11.1% (active) |  | 40.9% (inactive) | -39.8% (active) | 40.9% (inactive) | -36.3% (active) | -5.84% (active) | 7.66% (active) | -30.3% (active) | 18.1% (inactive)
18 | O=C(/C=C/Nc1ccc(S(=O)(=O)Nc2ncccn2)cc1)c1ccc(N=Cc2c(O)[nH]c3ccccc23)cc1 | 118% (inactive) |  | 98.3% (inactive) | 92.4% (inactive) | 112% (inactive) |  | 98.5% (inactive) | 104% (inactive) | 109% (inactive) | 106% (inactive)
19 | C/C(=C(/C)C1CC1CCNC1CCC(NC(=O)OC(C)(C)C)CC1)c1ccccc1 (stereo not given) | 95.9% (inactive) |  | 76.2% (inactive) | 63.8% (inactive) | 108% (inactive) |  | 78% (inactive) | 54% (inactive) | 61.9% (inactive) | 87.1% (inactive)
20 | N#Cc1c(-c2cccs2)cc(-c2cnccn2)nc1SCC(=O)N/N=C/c1ccccc1 | 103% (inactive) |  | 45.5% (inactive) | 75.8% (inactive) | -14.7% (active) | 48.2% (inactive) | 87.8% (inactive) | 62.6% (inactive) | 71.8% (inactive) | 56.9% (inactive)
21 | CC(C)(C)c1cc(NC(=O)Nc2ccc(-c3cn4c5c(sc4n3)CCc3cn(CCCN4CCCCC4)cc3-5)cc2)no1 | 108% (inactive) |  | -86.3% (active) | -70.3% (active) | -89.3% (active) | -97.2% (active) | 74.5% (inactive) | 3.37% (active) | -10.9% (active) | -99.7% (active)
22 | O=C1C(N2CCN(c3ccccc3)CC2)=C(Cl)C(=O)c2ncccc21 | 97.1% (inactive) |  | 58.2% (inactive) | 14.9% (inactive) | 123% (inactive) | 39.9% (inactive) | 104% (inactive) | 6.08% (active) | 9.67% (active) | -3.31% (active)
23 | O=C(CCCCCCNC(=O)c1csc(Br)n1)NO | 57.3% (inactive) |  | 73.4% (inactive) | 22.7% (inactive) | -3.87% (active) | 21% (inactive) | -4.04% (active) | 16.1% (inactive) | 17.4% (inactive) | 13.9% (inactive)
24 | CNC(=O)c1cc(N2CCc3cc(NC(=O)Nc4ccc(N5CCOCC5)c(C(F)(F)F)c4)ccc32)ccn1 | 45.6% (inactive) |  | 15% (inactive) | 16.9% (inactive) | 80.8% (inactive) |  | 60% (inactive) | 25.1% (inactive) | 22.9% (inactive) | 
25 | CCN(CC)c1ccc(/C=N/NC(=O)c2ccc(NS(C)(=O)=O)cc2)cc1 | 40.1% (inactive) |  | 37.5% (inactive) | 15.7% (inactive) | 48.3% (inactive) |  |  | 13% (inactive) | 14.4% (inactive) | 10.9% (inactive)
26 | Clc1cccc(/C=N/Nc2nc(N/N=C/c3cccc(Cl)c3)nc(N3CCOCC3)n2)c1 | -1.89% (active) |  | 59.9% (inactive) | 26.8% (inactive) | 100% (inactive) | 37.6% (inactive) | 4.3% (active) | 24.8% (inactive) | 6.04% (active) | 25.8% (inactive)
27 | Cc1ccc(-c2csc(N/N=C/c3cccs3)n2)cc1 | 111% (inactive) |  | 100% (inactive) | 75.1% (inactive) | 151% (inactive) | 87.4% (inactive) | 116% (inactive) | 91.9% (inactive) | 86.7% (inactive) | 90.4% (inactive)
28 | CCOC(=O)c1cnc2c(-c3ccc(Cl)c(Cl)c3)cnn2c1 | 83.9% (inactive) |  | 95.7% (inactive) | 80.2% (inactive) | 117% (inactive) | 67.2% (inactive) | 82.8% (inactive) | 68.4% (inactive) | 62.3% (inactive) | 104% (inactive)
29 | CCn1c2ccc(/C=N/N(C)S(=O)(=O)CCN(C)C)cc2c2cc(/C=N/N(C)S(=O)(=O)CCN(C)C)ccc21 | 107% (inactive) |  | 33.3% (inactive) | 47.5% (inactive) | 142% (inactive) | 48.1% (inactive) | 85.3% (inactive) | 19.4% (inactive) | 15.1% (inactive) | 70.2% (inactive)
